These results are taken from PubChem BioAssay (NCI).

The structures appear in SMILES notation. Compounds without any hit were thinned out: in the full panel of roughly 79,000, 15% have a hit. Values without a mark were called inactive. Activity calls are given as the source filed them. Rule as the data show it: active = growth inhibition above about 70%; inactive = the rest.

Assay [1] is described as follows: NCI Yeast Anticancer Drug Screen. Data for the rad50 strain (AID 155).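 Also: 0% = growth of vehicle-only cultures of the same strain.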 Conditions: S. cerevisiae rad50 strain growth inhibition, active compounds read high. The essentials: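 DNA repair mutant yeast, compound exposure, growth read-out; inhibition is taken relative to vehicle.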
Assay [2] is described as follows: NCI Yeast Anticancer Drug Screen. Data for the mec2-1 strain (AID 157). The note with it: S. cerevisiae mec2-1 strain, active compounds read high. The method, boiled down:
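Cells of the genetically defined mec2-1 yeast strain are incubated with test compound. Inhibition of growth is calculated against vehicle-treated controls.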

A short description of assay [3]: NCI Yeast Anticancer Drug Screen. Data for the sgs1 mgt1 strain (AID 161).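 Also: 0% = growth of cultures given vehicle only.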 Conditions: S. cerevisiae sgs1 mgt1 strain, active compounds read high. The essentials: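 Mutant yeast exposed to compound; growth scored against vehicle-only wells.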
A short description of assay [4]: NCI Yeast Anticancer Drug Screen. Data for the cln2 rad14 strain (AID 165).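 Also: 0% = growth equal to vehicle treated cultures.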 Conditions: S. cerevisiae cln2 rad14 strain, active compounds read high. The method, boiled down: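 The screen exposed genetically defined yeast (cln2 rad14) to test compounds and scored growth inhibition relative to vehicle-treated controls.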
Assay [5] is described as follows: NCI Yeast Anticancer Drug Screen. Data for the bub3 strain (AID 167). Conditions: S. cerevisiae bub3 mutant strain, active compounds read high. The method, boiled down:
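In this screen, a yeast mutant lacking normal mitotic checkpoint function is challenged with compound. Relative growth versus vehicle gives the inhibition value.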

The nature of assay [6]: NCI Yeast Anticancer Drug Screen. Data for the mlh1 rad18 strain (AID 175). The note with it: S. cerevisiae mlh1 rad18 strain growth inhibition, active compounds read high. The method, boiled down: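 Compound-treated yeast growth, normalised to vehicle controls. Strain bears defined DNA repair mutations.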
Setting [7] is: at 5.0 µM (retest, dose inferred, filed as 0.5).
Where [8] appears, read: at 50.0 µM (retest, dose inferred, filed as 5.0).

In the case of `CC1(C)C2CCC([CH2][Hg][Cl])C1C2` (configuration not stated), the growth inhibition in assay [1] (setting [7]) is 99% (active); in assay [1] (setting [8]), 98% (active); in assay [1] (at 50.0 µM), 98.8% (active); in assay [2] (setting [7]), 100% (active); in assay [2] (setting [8]), 95% (active); in assay [2] (at 50.0 µM), 99.2% (active). For the same compound, the growth inhibition is 100% (active) in assay [3] (setting [7]); 97% (active) in assay [3] (setting [8]); 99.2% (active) in assay [3] (at 50.0 µM); 99% (active) in assay [4] (setting [7]); 98% (active) in assay [4] (setting [8]); 99% (active) in assay [4] (at 50.0 µM). Also, the growth inhibition in assay [5] (setting [7]) was 99% (active); in assay [5] (setting [8]), 98% (active); in assay [5] (at 50.0 µM), 99.3% (active); in assay [6] (setting [7]), 100% (active); in assay [6] (setting [8]) it was 98% (active); in assay [6] (at 50.0 µM) it was 99% (active).

In the case of `CCCCCc1cc(O)c(CCCC)c(O)c1`, the growth inhibition in assay [1] (setting [7]) was -107%; in assay [1] (setting [8]), 87% (active); in assay [1] (at 50.0 µM), 99.4% (active); in assay [2] (setting [7]) it was -39%; in assay [2] (setting [8]) it was 63%; in assay [2] (at 50.0 µM), 99% (active). The growth inhibition in assay [3] (setting [7]) is -43%; in assay [3] (setting [8]), 90% (active); in assay [3] (at 50.0 µM), 99% (active); in assay [4] (setting [7]), -47%; in assay [4] (setting [8]), 32%; in assay [4] (at 50.0 µM), 99.1% (active). Moreover, the growth inhibition in assay [5] (setting [7]) is -56%; in assay [5] (setting [8]), 83% (active); in assay [5] (at 50.0 µM), 99.2% (active); in assay [6] (setting [7]), -92%; in assay [6] (setting [8]), 87% (active); in assay [6] (at 50.0 µM), 99% (active).

`[Cl][Hg][c]1ccc(Cl)s1`: the growth inhibition was 99% (active) in assay [1] (setting [7]); 99% (active) in assay [1] (setting [8]); 99.2% (active) in assay [1] (at 50.0 µM); 100% (active) in assay [2] (setting [7]); 99% (active) in assay [2] (setting [8]); 99.2% (active) in assay [2] (at 50.0 µM). The growth inhibition in assay [3] (setting [7]) is 100% (active); in assay [3] (setting [8]) it was 100% (active); in assay [3] (at 50.0 µM), 99% (active); in assay [4] (setting [7]) it was 99% (active); in assay [4] (setting [8]), 99% (active); in assay [4] (at 50.0 µM), 99% (active). Besides, the growth inhibition is 100% (active) in assay [5] (setting [7]); 100% (active) in assay [5] (setting [8]); 99.3% (active) in assay [5] (at 50.0 µM); 99% (active) in assay [6] (setting [7]); 99% (active) in assay [6] (setting [8]); 98.6% (active) in assay [6] (at 50.0 µM).

Consider `COS(=O)(=O)c1ccccc1`, for which the growth inhibition is 8% in assay [1] (setting [7]); -2% in assay [1] (setting [8]); -2.5% in assay [1] (at 50.0 µM); 0% in assay [2] (setting [7]); -2% in assay [2] (setting [8]); -2.4% in assay [2] (at 50.0 µM). Besides, the growth inhibition is -4% in assay [3] (setting [7]); 4% in assay [3] (setting [8]); 11.6% in assay [3] (at 50.0 µM); 7% in assay [4] (setting [7]); -4% in assay [4] (setting [8]); -16.8% in assay [4] (at 50.0 µM). The growth inhibition in assay [5] (setting [7]) is 1%; in assay [5] (setting [8]), 39%; in assay [5] (at 50.0 µM) it was -4.55%; in assay [6] (setting [7]) it was 8%; in assay [6] (setting [8]), -1%; in assay [6] (at 50.0 µM) it was 10.3%.

As to `Cc1cc(N(CCCl)CCCl)ccc1C=Nc1ccc(-c2csc(Cc3ccccc3)n2)c(Cl)c1`, the growth inhibition in assay [1] (setting [7]) was 5%; in assay [1] (setting [8]), 89% (active); in assay [1] (at 50.0 µM), 92.7% (active); in assay [2] (setting [7]), -7%; in assay [2] (setting [8]), 96% (active); in assay [2] (at 50.0 µM), 94.5% (active). The growth inhibition in assay [3] (setting [7]) is 2%; in assay [3] (setting [8]), 97% (active); in assay [3] (at 50.0 µM), 94.2% (active); in assay [4] (setting [7]) it was -18%; in assay [4] (setting [8]), 91% (active); in assay [4] (at 50.0 µM), 91.1% (active). Moreover, the growth inhibition in assay [5] (setting [7]) is 6%; in assay [5] (setting [8]), 94% (active); in assay [5] (at 50.0 µM), 89.2% (active); in assay [6] (setting [7]), -17%; in assay [6] (setting [8]), 94% (active); in assay [6] (at 50.0 µM), 93.7% (active).

Regarding `COc1cc(N(CC(C)Br)CC(C)Br)ccc1N=Nc1ccccc1C(=O)O` (configuration not stated), the growth inhibition in assay [1] (setting [7]) was 42%; in assay [1] (setting [8]), 96% (active); in assay [1] (at 50.0 µM), 65.2%; in assay [2] (setting [7]) it was 26%; in assay [2] (setting [8]) it was 95% (active); in assay [2] (at 50.0 µM) it was 29.1%. The growth inhibition in assay [3] (setting [7]) is 54%; in assay [3] (setting [8]), 95% (active); in assay [3] (at 50.0 µM), 32.4%; in assay [4] (setting [7]), 52%; in assay [4] (setting [8]) it was 98% (active); in assay [4] (at 50.0 µM), 78.2% (active). Moreover, the growth inhibition is 52% in assay [5] (setting [7]); 92% (active) in assay [5] (setting [8]); 32.9% in assay [5] (at 50.0 µM); 33% in assay [6] (setting [7]); 94% (active) in assay [6] (setting [8]); 80.2% (active) in assay [6] (at 50.0 µM).

`OCC1N2CCC(CC2)C1(O)O` (configuration not stated): the growth inhibition in assay [1] (setting [7]) was -2%; in assay [1] (setting [8]) it was 5%; in assay [1] (at 50.0 µM), -11.8%; in assay [2] (setting [7]), 2%; in assay [2] (setting [8]), -3%; in assay [2] (at 50.0 µM), -6.9%. The growth inhibition in assay [3] (setting [7]) is -3%; in assay [3] (setting [8]), 1%; in assay [3] (at 50.0 µM), 0.1%; in assay [4] (setting [7]), 2%; in assay [4] (setting [8]), 2%; in assay [4] (at 50.0 µM) it was -16.1%. Further, the growth inhibition in assay [5] (setting [7]) is 1%; in assay [5] (setting [8]) it was -4%; in assay [5] (at 50.0 µM) it was 34.5%; in assay [6] (setting [7]), -2%; in assay [6] (setting [8]) it was -4%; in assay [6] (at 50.0 µM), -12.7%.

With `O=C(Nc1ccccc1)c1cc([N+](=O)[O-])ccc1O.[Ni]`, the growth inhibition in assay [1] (setting [7]) was 51%; in assay [1] (setting [8]) it was 45%; in assay [1] (at 50.0 µM), 69.3%; in assay [2] (setting [7]), 34%; in assay [2] (setting [8]), 37%; in assay [2] (at 50.0 µM) it was 57.6%. The growth inhibition in assay [3] (setting [7]) is 34%; in assay [3] (setting [8]) it was 100% (active); in assay [3] (at 50.0 µM), 77.5% (active); in assay [4] (setting [7]), 46%; in assay [4] (setting [8]) it was 100% (active); in assay [4] (at 50.0 µM), 33.5%. In addition, the growth inhibition in assay [5] (setting [7]) is 54%; in assay [5] (setting [8]), 99% (active); in assay [5] (at 50.0 µM), 59.8%; in assay [6] (setting [7]), 38%; in assay [6] (setting [8]), 36%; in assay [6] (at 50.0 µM), 52.3%.

Consider `CC(=O)Oc1ccc(/C=C/[N+](=O)[O-])cc1`, for which the growth inhibition in assay [1] (setting [7]) was 27%; in assay [1] (setting [8]), 95% (active); in assay [1] (at 50.0 µM), 98.9% (active); in assay [2] (setting [7]), 6%; in assay [2] (setting [8]), 99% (active); in assay [2] (at 50.0 µM) it was 99.5% (active). In addition, the growth inhibition in assay [3] (setting [7]) was 12%; in assay [3] (setting [8]) it was 99% (active); in assay [3] (at 50.0 µM) it was 93.1% (active); in assay [4] (setting [7]), -2%; in assay [4] (setting [8]), 82% (active); in assay [4] (at 50.0 µM), 82% (active). Further, the growth inhibition in assay [5] (setting [7]) was 5%; in assay [5] (setting [8]), 99% (active); in assay [5] (at 50.0 µM) it was 99.4% (active); in assay [6] (setting [7]), 12%; in assay [6] (setting [8]), 98% (active); in assay [6] (at 50.0 µM), 98.3% (active).
